From PubChem BioAssay (NCI)
About 79,000 compounds went through this panel and 15% of them were active in at least one assay; those are over-represented in the sample as a whole. Calls of active or inactive are those of the source. Rule as the data show it: active = growth inhibition above about 70%; inactive = the rest.

Legend:
[1] = NCI Yeast Anticancer Drug Screen. Data for the rad50 strain (AID 155);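 also: 0% = growth of vehicle-only cultures of the same strain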; conditions: S. cerevisiae rad50 strain growth inhibition, stronger effect = higher value
Procedure, shortened: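 DNA repair mutant yeast, compound exposure, growth read-out; inhibition is taken relative to vehicle.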

[2] = NCI Yeast Anticancer Drug Screen. Data for the mec2-1 strain (AID 157); conditions: S. cerevisiae mec2-1 strain, stronger effect = higher value
Procedure, shortened: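 Using mec2-1 yeast: add compound, measure growth, express inhibition versus vehicle-treated cultures.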

[3] = NCI Yeast Anticancer Drug Screen. Data for the sgs1 mgt1 strain (AID 161);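 also: 0% = growth of cultures given vehicle only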; conditions: S. cerevisiae sgs1 mgt1 strain, stronger effect = higher value
Procedure, shortened: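 Percent growth inhibition was derived by comparing compound-exposed mutant yeast with vehicle-exposed cultures. The strain carries alterations in DNA damage repair.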

[4] = NCI Yeast Anticancer Drug Screen. Data for the cln2 rad14 strain (AID 165);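 also: 0% = growth equal to vehicle treated cultures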; conditions: S. cerevisiae cln2 rad14 strain, stronger effect = higher value
Procedure, shortened: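 Yeast strain cln2 rad14, bearing defects in cell cycle control and DNA repair, serves as the test system; values reflect growth inhibition compared with vehicle.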

[5] = NCI Yeast Anticancer Drug Screen. Data for the bub3 strain (AID 167); conditions: S. cerevisiae bub3 mutant strain, stronger effect = higher value
Procedure, shortened: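 In this screen, a yeast mutant lacking normal mitotic checkpoint function is challenged with compound. Relative growth versus vehicle gives the inhibition value.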

[6] = NCI Yeast Anticancer Drug Screen. Data for the mlh1 rad18 strain (AID 175); conditions: S. cerevisiae mlh1 rad18 strain growth inhibition, stronger effect = higher value
Procedure, shortened: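 Steps: expose repair-defective yeast to compound; measure growth; express inhibition against vehicle-treated controls.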

[7] = at 5.0 µM (retest, dose inferred, filed as 0.5)
[8] = at 50.0 µM (retest, dose inferred, filed as 5.0)

Measured: growth inhibition

O=C(O)CCC(O)=C1S(=O)(=O)OCCOS1(=O)=O
inactive: [1]; [7] -21% | [1]; [8] 16% | [1]; at 50.0 µM 36% | [2]; [7] -8% | [2]; [8] 10% | [2]; at 50.0 µM 4.25% | [3]; [7] -16% | [3]; [8] -3% | [3]; at 50.0 µM -1.5% | [4]; [7] -42% | [4]; [8] -30% | [4]; at 50.0 µM 47.7% | [5]; [7] -18% | [5]; [8] 3% | [5]; at 50.0 µM 15.7% | [6]; [7] -17% | [6]; [8] -28% | [6]; at 50.0 µM 8.3%

O=c1oc(-c2ccc(Cl)cc2[N+](=O)[O-])nc2ccccc12
active: [1]; at 50.0 µM 77.2% | [3]; at 50.0 µM 70.3%
inactive: [1]; [7] 16% | [1]; [8] 10% | [2]; [7] 17% | [2]; [8] -1% | [2]; at 50.0 µM 63.6% | [3]; [7] 5% | [3]; [8] 6% | [4]; [7] 31% | [4]; [8] 5% | [4]; at 50.0 µM 39.2% | [5]; [7] -6% | [5]; [8] 6% | [5]; at 50.0 µM 66.5% | [6]; [7] -23% | [6]; [8] -13% | [6]; at 50.0 µM 68.5%

CCOC(=O)Nc1nc2ccc(Cn3cccc3)cc2[nH]1
inactive: [1]; [7] 25% | [1]; [8] 31% | [1]; at 50.0 µM 17.8% | [2]; [7] 19% | [2]; [8] 22% | [2]; at 50.0 µM -12.5% | [3]; [7] 24% | [3]; [8] 24% | [3]; at 50.0 µM 10.9% | [4]; [7] 33% | [4]; [8] 24% | [4]; at 50.0 µM 6.05% | [5]; [7] 22% | [5]; [8] 24% | [5]; at 50.0 µM -1.9% | [6]; [7] 25% | [6]; [8] 23% | [6]; at 50.0 µM -0.95%

CCC1(C)OC(=O)C(c2ccccc2)O1 (configuration not stated)
inactive: [1]; [7] 1% | [1]; [8] -6% | [1]; at 50.0 µM 9.2% | [2]; [7] -2% | [2]; [8] 7% | [2]; at 50.0 µM -1.85% | [3]; [7] 5% | [3]; [8] -5% | [3]; at 50.0 µM -19.5% | [4]; [7] 2% | [4]; [8] 1% | [4]; at 50.0 µM 9.7% | [5]; [7] 2% | [5]; [8] 3% | [5]; at 50.0 µM -6.45% | [6]; [7] -2% | [6]; [8] -5% | [6]; at 50.0 µM 17.1%

CCCC(=O)c1cc(O)c(O)c(CN(C)Cc2cc(Cl)cc(C)c2O)c1O
inactive: [1]; [7] -8% | [1]; at 50.0 µM 55% | [2]; [7] 3% | [2]; at 50.0 µM 52.5% | [3]; [7] -11% | [3]; at 50.0 µM 50.5% | [4]; [7] -16% | [4]; at 50.0 µM 60.6% | [5]; [7] -7% | [5]; at 50.0 µM 49% | [6]; [7] 19% | [6]; at 50.0 µM 54.5%
active: [1]; [8] 91% | [2]; [8] 97% | [3]; [8] 94% | [4]; [8] 90% | [5]; [8] 97% | [6]; [8] 96%

CCCCCCCCN(CCCCCCCC)C(=O)C(C)O (configuration not stated)
inactive: [1]; [7] 14% | [2]; [7] -2% | [3]; [7] 20% | [4]; [7] 9% | [5]; [7] 6% | [6]; [7] 27%
active: [1]; [8] 98% | [1]; at 50.0 µM 98.7% | [2]; [8] 98% | [2]; at 50.0 µM 89.2% | [3]; [8] 99% | [3]; at 50.0 µM 97.7% | [4]; [8] 97% | [4]; at 50.0 µM 81.7% | [5]; [8] 99% | [5]; at 50.0 µM 97.5% | [6]; [8] 98% | [6]; at 50.0 µM 94%

CC(C)(C)/C=N/NS(=O)(=O)c1ccccc1
inactive: [1]; [7] -114% | [1]; [8] -146% | [1]; at 50.0 µM -1% | [2]; [7] -43% | [2]; [8] -43% | [2]; at 50.0 µM -7.35% | [3]; [7] -44% | [3]; [8] -62% | [3]; at 50.0 µM 2.5% | [4]; [7] -50% | [4]; [8] -61% | [4]; at 50.0 µM 40.5% | [5]; [7] -57% | [5]; [8] -67% | [5]; at 50.0 µM -5.2% | [6]; [7] -100% | [6]; [8] -108% | [6]; at 50.0 µM 4.65%

O=C1c2ccccc2S(=O)(=O)CC1Br (configuration not stated)
inactive: [1]; [7] -7% | [2]; [7] -21% | [3]; [7] 13% | [4]; [7] 6% | [4]; [8] 58% | [5]; [7] -4% | [6]; [7] 30%
active: [1]; [8] 96% | [1]; at 50.0 µM 99.2% | [2]; [8] 85% | [2]; at 50.0 µM 99.7% | [3]; [8] 98% | [3]; at 50.0 µM 99.3% | [4]; at 50.0 µM 99.3% | [5]; [8] 89% | [5]; at 50.0 µM 99.4% | [6]; [8] 98% | [6]; at 50.0 µM 99.2%

C[n+]1c(/C=C/c2ccc(N3CCCC3)cc2)sc2ccccc21
inactive: [2]; [7] 37% | [4]; [7] 60% | [5]; [7] 46%
active: [1]; [7] 76% | [1]; [8] 98% | [1]; at 50.0 µM 98.6% | [2]; [8] 99% | [2]; at 50.0 µM 99.2% | [3]; [7] 95% | [3]; [8] 99% | [3]; at 50.0 µM 98.5% | [4]; [8] 98% | [4]; at 50.0 µM 98.8% | [5]; [8] 98% | [5]; at 50.0 µM 98.2% | [6]; [7] 85% | [6]; [8] 98% | [6]; at 50.0 µM 98.8%
